Assay outcomes (PubChem)
Hits are enriched below; roughly 6.8% of the tested compounds scored in any of these assays.
Cy5 interf NS3h – Cy5 fluorescence interference, HCV helicase counter-screen; Cy5-dT15 DNA with NS3h; actives lie on both sides; signal over control mean, under 1 quenches; fluorescence interference ratio at 100 µM; 16,000 tested, 6% active; AID 720488;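 active means compound fluorescence over control fluorescence at most 0.8, a quencher, or at least a set upper limit, an enhancer; inactive means ratio between 0.8 and the set upper limit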
HCV NS3h FP – blocks HCV NS3 helicase binding to DNA; NS3h Cy5-dT15 DNA binding, fluorescence polarization; inhibition, % at 100 µM; 16,000 tested, 1.6% active;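 active means inhibition above the average over every tested compound plus 3 SD, cut at about 40% in these data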
The depositor's hits bear a star.

`S=C(NCCOc1cccc2ccccc12)Nc1cccc2ccccc12` gave Cy5 interf NS3h 1 and HCV NS3h FP 28.
`O=C(N/N=C\c1ccccc1O)/C(=C\c1ccc2c(c1)OCO2)NC(=O)c1ccccc1` gave Cy5 interf NS3h 1.1 and HCV NS3h FP 5.
`O=c1[nH]c(=O)n(Cc2ccccc2)c(O)c1C=C1C=CC=N1` gave Cy5 interf NS3h 0.77* and HCV NS3h FP 11.
Screening CCc1ccc(-c2ncnn2-c2ccc(Cl)cc2)cc1 returned Cy5 interf NS3h 0.99 and HCV NS3h FP -2.
`O=C(NC(=S)Nc1nc(-c2ccccc2)cs1)c1ccc(Cl)cc1` gave Cy5 interf NS3h 1 and HCV NS3h FP 8.
Screening COc1ccc(C2Nc3ccc4ccccc4c3C3=C2C(=O)CC(C)(C)C3)cc1[N+](=O)[O-] (configuration not stated) returned Cy5 interf NS3h 0.97 and HCV NS3h FP 9.
Screening COc1ccc(N(CC(=O)NCCc2ccc(OC)c(OC)c2)S(=O)(=O)c2ccc(OC)c(OC)c2)cc1 returned Cy5 interf NS3h 1.2* and HCV NS3h FP 24.
COc1ccc(C(O)=CC(=O)C(=O)NCc2ccccc2)cc1 was read as Cy5 interf NS3h 1.1 and HCV NS3h FP 18.
O=C1CC(c2ccccc2)CC2=C1C(c1ccc(Cl)cc1Cl)Nc1ccccc1N2 (configuration not stated) was read as Cy5 interf NS3h 1.1 and HCV NS3h FP 9.
Screening CC1CCCN(C(=O)c2ccc(Cl)cc2)C1 (configuration not stated) returned Cy5 interf NS3h 1 and HCV NS3h FP 2.
`Cc1cccc(C)c1NC(=O)CO/N=C(/N)c1nonc1N` gave Cy5 interf NS3h 0.71* and HCV NS3h FP 15.
Screening CCOC(=O)Cc1csc(NC(=O)COc2ccc(-c3ccccc3)cc2)n1 returned Cy5 interf NS3h 0.78* and HCV NS3h FP 13.
For Nc1nonc1C(=O)NCCNC(=O)c1cccc(Br)c1 the results were Cy5 interf NS3h 0.71* and HCV NS3h FP 14.
`CC(=O)Nc1cccc(Oc2ccc3c(c2)C(=O)N(c2ccccc2)C3=O)c1` gave Cy5 interf NS3h 0.99 and HCV NS3h FP 8.
Screening Cc1ccc(NC(=O)c2c(NC(=O)C(F)(F)F)sc3c2CCCCC3)c(C)c1 returned Cy5 interf NS3h 0.99 and HCV NS3h FP 12.
CCN(CC)S(=O)(=O)c1cc(C(=O)Nc2cccc(C(=O)O)c2)ccc1C was read as Cy5 interf NS3h 1.1 and HCV NS3h FP 3.
COc1ccccc1N(CC(=O)Nc1ccccc1)S(=O)(=O)c1ccccc1 was read as Cy5 interf NS3h 0.99 and HCV NS3h FP 19.
Screening COc1ccc(-c2nnc(SCC(=O)c3ccc(F)cc3)n2-c2ccccc2)cc1 returned Cy5 interf NS3h 1 and HCV NS3h FP -6.
O=C(c1cccc(N2C(=O)C3C4C=CC(C4)C3C2=O)c1)c1cccc(N2C(=O)C3C4C=CC(C4)C3C2=O)c1 (configuration not stated) was read as Cy5 interf NS3h 1.1 and HCV NS3h FP 43*.
For COc1ccc(S(=O)(=O)N(CC(=O)Nc2ccc(C(C)=O)cc2)c2ccc(C)cc2)cc1OC the results were Cy5 interf NS3h 0.91 and HCV NS3h FP 10.
For CCCC(O)=C1C(=O)CC(C)(C)CC1=NCCO the results were Cy5 interf NS3h 0.88 and HCV NS3h FP 16.
`O=C(NC(=S)Nc1cccc(NC(=O)c2ccco2)c1)c1ccco1` gave Cy5 interf NS3h 0.86 and HCV NS3h FP 42*.
`O=C(Nc1ccc2oc(-c3ccncc3)nc2c1)c1ccccn1` gave Cy5 interf NS3h 1.2* and HCV NS3h FP 33.
For O=C1S/C(=C/C=C/c2cccc([N+](=O)[O-])c2)C(=O)N1c1ccccc1 the results were Cy5 interf NS3h 1.1 and HCV NS3h FP 6.
For CCC1=NN(C(=O)c2cccnc2)C(O)(c2ccccc2)C1 (configuration not stated) the results were Cy5 interf NS3h 1 and HCV NS3h FP 8.
For COc1ccc(C(=O)Nc2ccc(C)c(Cl)c2)cc1OC the results were Cy5 interf NS3h 0.73* and HCV NS3h FP 19.
COc1ccccc1-n1cnc2cc(Nc3nnc(C)c4ccccc34)ccc21 was read as Cy5 interf NS3h 0.93 and HCV NS3h FP -2.
Screening Cc1cccc(C(=O)N2N=C(c3ccc(Cl)cc3)CC2(O)C(F)(F)F)c1O (configuration not stated) returned Cy5 interf NS3h 0.82 and HCV NS3h FP 4.
For COc1cc(C2C(=C(O)c3ccccc3)C(=O)C(=O)N2c2cccc(C)c2)ccc1O (configuration not stated) the results were Cy5 interf NS3h 1 and HCV NS3h FP 5.
For Cc1cccc(C)c1NS(=O)(=O)c1ccccc1 the results were Cy5 interf NS3h 0.83 and HCV NS3h FP 14.
Screening O=C(O)C1C2C=CC(C3CC23)C1C(=O)Nc1ccc(F)cc1 (configuration not stated) returned Cy5 interf NS3h 0.69* and HCV NS3h FP -12.
For O=C(N/N=C/c1ccccc1O)c1cncc(Br)c1 the results were Cy5 interf NS3h 0.98 and HCV NS3h FP 11.
O=C1NC(=S)S/C1=C/c1ccc(-c2ccccc2)o1 was read as Cy5 interf NS3h 1.1 and HCV NS3h FP 18.
For S=C(NNc1nc2ccccc2s1)NC1CCCCC1 the results were Cy5 interf NS3h 0.74* and HCV NS3h FP 17.
Screening CCc1ccc(N2C(=O)/C(=C/c3ccc(O)c(Cl)c3)C(=O)NC2=S)cc1 returned Cy5 interf NS3h 1.2 and HCV NS3h FP 0.
For COc1ccc(NC(=O)/C=C/c2ccccc2Cl)c([N+](=O)[O-])c1 the results were Cy5 interf NS3h 1 and HCV NS3h FP 8.
O=C(CCC(=O)OCC(F)(F)C(F)F)Nc1nc2ccccc2s1 was read as Cy5 interf NS3h 0.71* and HCV NS3h FP 8.
Cc1ccc(C(=O)O/N=C(/N)c2cccnc2)cc1[N+](=O)[O-] was read as Cy5 interf NS3h 0.66* and HCV NS3h FP 7.
COC(=O)c1cccc(N2C(=O)c3ccc(Oc4ccc(NC(C)=O)cc4)cc3C2=O)c1 was read as Cy5 interf NS3h 1.3* and HCV NS3h FP -25.
O=C(Nc1cc(Cl)cc(Cl)c1)c1ccc(S(=O)(=O)N2CCCCC2)cc1 was read as Cy5 interf NS3h 0.96 and HCV NS3h FP 12.
`Cc1cc(OCC(=O)Nc2cccc3nsnc23)ccc1Cl` gave Cy5 interf NS3h 1 and HCV NS3h FP -4.
Screening O=c1[nH]c(=O)n(Cc2ccc(F)cc2)c(O)c1C=C1C=Nc2ccccc21 returned Cy5 interf NS3h 0.8* and HCV NS3h FP -44.
Screening CN(C)CCNC(=O)c1ccc(F)cc1 returned Cy5 interf NS3h 1 and HCV NS3h FP 12.
For COCCNC(=O)c1cc2n(n1)C(C(F)(F)F)CC(c1ccc(F)cc1)N2 (configuration not stated) the results were Cy5 interf NS3h 1 and HCV NS3h FP 2.
`CCOc1ccccc1NC(=O)c1c(NC(=O)C(C)(C)C)sc2c1CCCCC2` gave Cy5 interf NS3h 1.1 and HCV NS3h FP 0.
For CCc1ccc(-c2nc3cc(NC(=O)COc4ccccc4[N+](=O)[O-])ccc3o2)cc1 the results were Cy5 interf NS3h 1.1 and HCV NS3h FP -3.
Screening CC(=O)Nc1ccc(NC(=O)CCC(=O)O)cc1 returned Cy5 interf NS3h 0.63* and HCV NS3h FP -1.
